Test results taken from PubChem BioAssay (NCATS).
Several values for one entry are separate records, joined by “and”; a condition that tells them apart may be missing. Identical values can stand only once. Results filed as inconclusive are left out. A call without a number means that no potency is given here. The source holds several records for some structures; these can differ, active in one and inactive in another. Activity calls are given as the source filed them. Unless noted, calls follow the shape of the dose curve; as a rule, active = well fitted curve in the direction sought with a large enough effect; inconclusive = small, poorly fitted or top-dose-only effect, or another doubt; inactive = no such curve, though single readings can be large; an effect the other way counts as inactive or inconclusive.

Legend:
[1] = target: ATP-dependent 6-phosphofructokinase (Trypanosoma brucei brucei) (UniProt O15648); assay: qHTS Validation Assay to Find Inhibitors of T. brucei phosphofructokinase (AID 485368)
How it was run: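 ADP-Glo luminescence, two-step: residual ATP depleted, then ADP converted to ATP for luciferase. Enzyme 1.25 nM, F6P 0.5 mM, ATP 0.1 mM, pH 8.0 TEA buffer, 45 min RT. Curves fitted and classed by quality and efficacy.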

[2] = Quantitative high throughput screen for delayed death inhibitors of the malarial parasite plastid, 96 hour incubation (AID 488745); also: nearly all actives have a fitted effect of over 70% in size; also: potency is read from the fitted curve at half-maximal effect
How it was run: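 Readout is firefly luciferase luminescence from an integrated reporter in P. falciparum; lower signal marks inhibited growth. Cultures at 2% hematocrit and 0.1% parasitemia were treated with compound across two generations (96 h, 37 C, 5% CO2).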

[3] = target: Thioredoxin reductase 1, cytoplasmic (Rattus norvegicus) (UniProt O89049); assay: qHTS Assay for Substrates of Mammalian Selenoprotein Thioredoxin Reductase 1 (TrxR1) (AID 488772);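 also: series mostly up to about 57 µM; a drop in NADPH fluorescence below the no-compound background marks a TrxR1 substrate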
How it was run: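 In this dual-purpose format, potential substrates are identified from the first fluorescence read after selenite addition, not from the 8-minute delta. Rat enzyme is preincubated with NADPH and then with compound at ~22 deg C.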

[4] = target: Thioredoxin reductase 1, cytoplasmic (Rattus norvegicus) (UniProt O89049); assay: qHTS Assay for Inhibitors of Mammalian Selenoprotein Thioredoxin Reductase 1 (TrxR1) (AID 488773); settings: Potency: inhibition; also: nearly all actives have a fitted effect of over 40% in size; also: potency is read from the fitted curve at half-maximal effect
How it was run: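 Inhibition is scored from the loss of NADPH fluorescence between first and last reads of an 8-min kinetic run. Selenite (400 uM) was the substrate, added after 15 min compound preincubation at room temperature.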

[5] = target: Flap endonuclease 1 (Homo sapiens) (UniProt P39748); assay: qHTS Validation Assay for the Inhibitors of Human Flap endonuclease 1 (FEN1) (AID 488816); also: potency is read from the fitted curve at half-maximal effect
How it was run: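 qHTS format: compounds and 10 nM FEN1 incubated 15 min at room temperature before adding 50 nM substrate. Cleavage followed by reads at 0 and 15 min; normalized data fitted to a four-parameter Hill curve.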

[6] = target: M-phase phosphoprotein 8 (Homo sapiens) (UniProt Q99549); assay: qHTS Validation Assay for Inhibitors for MPP8 Chromodomain Interactions with Methylated Histone Tails (AID 488949); also: nearly all actives have a fitted effect of over 55% in size; also: potency is read from the fitted curve at half-maximal effect
How it was run: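 MPP8 (50 nM) was pre-bound to 50 nM biotinylated H3(1-18)K9me3 peptide in PBS pH 7.4 with 0.01% Tween-20. Compounds were then added for 30 min at room temperature, and complex disruption was read by AlphaScreen with streptavidin donor and nickel-chelate acceptor beads.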

[7] = target: Methanococcus maripaludis chaperonin (MmCpn) (UniProt Q6LX38); assay: High-Throughput Screening for Modulators of Cytosolic Chaperonin Activity: MmCpn Primary Screen (AID 488978);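 also: 50 nM MmCpn enzyme hydrolysing 30 µM ATP at 37 °C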
How it was run: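 MmCpn at 50 nM final was preincubated 5 min at RT with compound. ATP was then added at 30 uM final for 10 min at 37 C. ADP formed was detected by Transcreener HTRF (665/590 nm).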

[8] = target: Transient receptor potential cation channel subfamily V member 1 (Homo sapiens) (UniProt Q8NER1); assay: HTS Assay for Compounds that Act as Enhancers of the Vanilloid Receptor 1 (AID 488979)
How it was run: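 Calcium influx kinetics via Fluo-8 (480/520 nm) in TRPV1-expressing cells, 2000/well cultured overnight at 35.5C. Compound-alone read 3 min (agonist phase), followed by EC20 capsaicin challenge for 2 min (enhancer phase).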

[9] = target: Thyrotropin receptor (Homo sapiens) (UniProt P16473); assay: qHTS Assay for Antagonists of the Thyroid Stimulating Hormone Receptor (AID 488980); also: series mostly up to about 58 µM
How it was run: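 TSHR-transfected HEK293 cells (2000/well) in HEPES-buffered HBSS with 70 uM RO 20-1724 were stimulated with 4 nM TSH (EC80, final) in the presence of compound. cAMP was measured by HTRF competition after lysis and 30 min at RT.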

[10] = target: D(1A) dopamine receptor (Homo sapiens) (UniProt P21728); assay: HTS Assay for Allosteric Agonists of the Human D1 Dopamine Receptor: Primary Screen for Agonists (AID 488981); also: potency is read from the fitted curve at half-maximal effect
How it was run: (§1)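 Calcium flux in an inducible, force-coupled HEK293 Trex D1 line (overnight at 30 C): agonist mode is the 180 s kinetic read after compound; potentiator mode is the following 180 s read after dopamine at EC20.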

[11] = target: D(1A) dopamine receptor (Homo sapiens) (UniProt P21728); assay: HTS Assay for Allosteric Agonists of the Human D1 Dopamine Receptor: Primary Screen for Potentiators (AID 488982)
How it was run: as §1

[12] = Validation screen for small molecules that induce genotoxicity in human embryonic kidney (HEK293T) cells expressing luciferase-tagged ELG1 (AID 493106)
How it was run: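 Cells were dispensed at 2,000 per well, then 23 nL compound or DMSO was pinned in. After 16 hr at 37 °C and 5% CO2, ONE-Glo reagent was added. Luciferase activity was measured following 30 min at room temperature.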

[13] = target: Thyrotropin-releasing hormone receptor (Homo sapiens) (UniProt P34981); assay: qHTS for Small Molecule Agonists and Allosteric Enhancers of Human TRH Receptor: Validation Screen for Agonists (AID 493127;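 active = calcium activation more than 3 SD above the typical response in the agonist read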;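 also: intracellular calcium rise by fluo-8 fluorescence before TRH EC20 addition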); settings: TRH receptor agonist cell assay; at 2 µM; stronger effect = higher value
How it was run: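 Compounds are added by online pintool to dye-loaded TRHR cells while fluorescence is recorded every second. A rise in calcium signal during the agonist read marks activation; a later 10 nM TRH addition (EC20) serves the separate enhancer mode.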

[14] = target: D(1A) dopamine receptor (Homo sapiens) (UniProt P21728); assay: HTS Assay for Allosteric Agonists of the Human D1 Dopamine Receptor: Primary Screen for Antagonists (AID 488983);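 also: calcium flux response to an EC80 dopamine challenge measured with no-wash dye; nearly all actives have a fitted effect of over 65% in size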
How it was run: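 Kinetic fluorescence at 1 cycle/sec tracked intracellular calcium in force-coupled, tetracycline-inducible HEK293 T-REx D1 cells. Loss of response to an EC80 dopamine dose, given 180 s after compound, marked antagonists.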

[15] = target: ATPase family AAA domain-containing protein 5 (Homo sapiens) (UniProt Q96QE3); assay: Validation screen for small molecules that inhibit ELG1-dependent DNA repair in human embryonic kidney (HEK293T) cells expressing luciferase-tagged ELG1 (AID 493107); also: nearly all actives have a fitted effect of over 70% in size; also: potency is read from the fitted curve at half-maximal effect
How it was run: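 Cells are dispensed in 1536-well format, then 5-fluorouridine and compound are pinned in. After a 16 hr incubation at 37 °C and 5% CO2, ONE-Glo is added and luciferase measured on a CCD imager.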

[16] = Quantitative high throughput screen for delayed death inhibitors of the malarial parasite plastid, 48 hour incubation (AID 488752); also: nearly all actives have a fitted effect of over 65% in size
How it was run: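 First, compound was pinned into RPMI 1640 medium containing 0.5% Albumax. Next, reporter-parasite-infected erythrocytes were added to 2% hematocrit and 0.1% parasitemia. After 48 h at 37 C under 5% CO2, luciferase detection reagent was added and luminescence read.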

[17] = target: Chromobox protein homolog 1 (Homo sapiens) (UniProt P83916); assay: qHTS Validation Assay for Inhibitors of HP1-beta Chromodomain Interactions with Methylated Histone Tails (AID 488953); also: nearly all actives have a fitted effect of over 50% in size; also: potency is read from the fitted curve at half-maximal effect
How it was run: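 Disruption of preformed HP1-beta:H3K9me3 peptide complexes (both 50 nM, PBS pH 7.4 with 0.01% Tween-20) is measured by AlphaScreen after 30 min compound exposure at room temperature, using streptavidin donor and nickel chelate acceptor beads at 10 ug/mL final.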

[18] = target: ATP-dependent 6-phosphofructokinase (Trypanosoma brucei brucei) (UniProt O15648); assay: qHTS Assay to Find Inhibitors of T. brucei phosphofructokinase: hit validation (AID 492961);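 also: luminescence reports ADP formed as PFK phosphorylates fructose-6-phosphate with ATP; series mostly up to about 51 µM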
How it was run: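 Measures ADP output of PFK (1.25 nM) at 0.1 mM ATP, 0.5 mM F6P, pH 8.0 TEA buffer with 5 mM MgCl2. No-enzyme wells define full inhibition; uninhibited enzyme wells define zero.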

Sequence of Thyrotropin-releasing hormone receptor (Homo sapiens) (P34981 whole entry, looked up): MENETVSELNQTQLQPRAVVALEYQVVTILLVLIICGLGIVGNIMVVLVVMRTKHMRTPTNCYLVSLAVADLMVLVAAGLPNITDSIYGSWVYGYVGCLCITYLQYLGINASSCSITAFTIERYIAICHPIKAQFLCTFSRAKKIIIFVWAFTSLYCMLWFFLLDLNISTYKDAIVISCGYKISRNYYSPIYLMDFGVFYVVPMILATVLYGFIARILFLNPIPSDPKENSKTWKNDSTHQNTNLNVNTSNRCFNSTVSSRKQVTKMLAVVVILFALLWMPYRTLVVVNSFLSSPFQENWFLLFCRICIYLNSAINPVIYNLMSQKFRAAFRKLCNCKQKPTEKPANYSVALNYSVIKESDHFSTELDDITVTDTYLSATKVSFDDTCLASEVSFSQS
Sequence of D(1A) dopamine receptor (Homo sapiens) (P21728 whole entry, looked up): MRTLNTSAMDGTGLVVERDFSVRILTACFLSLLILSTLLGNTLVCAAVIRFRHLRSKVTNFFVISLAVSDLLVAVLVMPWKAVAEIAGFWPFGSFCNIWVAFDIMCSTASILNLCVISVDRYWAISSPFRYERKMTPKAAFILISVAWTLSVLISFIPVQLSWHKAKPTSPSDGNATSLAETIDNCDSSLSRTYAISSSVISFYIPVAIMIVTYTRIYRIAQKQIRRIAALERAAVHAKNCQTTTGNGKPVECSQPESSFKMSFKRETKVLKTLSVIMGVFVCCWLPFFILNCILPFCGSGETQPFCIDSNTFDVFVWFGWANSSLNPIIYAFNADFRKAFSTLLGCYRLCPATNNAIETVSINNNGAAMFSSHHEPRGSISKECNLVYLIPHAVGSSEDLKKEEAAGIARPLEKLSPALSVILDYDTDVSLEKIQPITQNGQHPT
Sequence of Thyrotropin receptor (Homo sapiens) (P16473 whole entry, looked up): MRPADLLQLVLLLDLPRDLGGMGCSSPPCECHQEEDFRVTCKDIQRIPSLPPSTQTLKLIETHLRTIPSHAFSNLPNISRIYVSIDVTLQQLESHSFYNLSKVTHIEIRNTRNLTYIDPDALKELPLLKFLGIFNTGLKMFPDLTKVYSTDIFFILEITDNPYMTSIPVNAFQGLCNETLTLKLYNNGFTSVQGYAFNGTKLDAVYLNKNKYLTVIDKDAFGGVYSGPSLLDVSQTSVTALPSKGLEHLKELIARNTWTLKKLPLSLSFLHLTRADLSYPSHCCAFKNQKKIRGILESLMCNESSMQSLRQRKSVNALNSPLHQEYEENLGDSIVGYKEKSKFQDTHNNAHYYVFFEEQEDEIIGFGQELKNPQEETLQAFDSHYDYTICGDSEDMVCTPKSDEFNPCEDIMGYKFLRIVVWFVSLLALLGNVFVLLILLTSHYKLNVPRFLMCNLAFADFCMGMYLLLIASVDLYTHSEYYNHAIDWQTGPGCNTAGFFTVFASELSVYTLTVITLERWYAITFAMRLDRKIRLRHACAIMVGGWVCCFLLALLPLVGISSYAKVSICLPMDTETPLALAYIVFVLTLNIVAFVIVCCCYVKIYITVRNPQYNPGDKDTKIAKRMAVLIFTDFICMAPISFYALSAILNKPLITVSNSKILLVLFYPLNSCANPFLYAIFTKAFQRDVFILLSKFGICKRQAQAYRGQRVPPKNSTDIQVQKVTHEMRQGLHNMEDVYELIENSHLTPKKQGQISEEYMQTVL
Sequence of Thioredoxin reductase 1, cytoplasmic (Rattus norvegicus) (O89049 whole entry, looked up): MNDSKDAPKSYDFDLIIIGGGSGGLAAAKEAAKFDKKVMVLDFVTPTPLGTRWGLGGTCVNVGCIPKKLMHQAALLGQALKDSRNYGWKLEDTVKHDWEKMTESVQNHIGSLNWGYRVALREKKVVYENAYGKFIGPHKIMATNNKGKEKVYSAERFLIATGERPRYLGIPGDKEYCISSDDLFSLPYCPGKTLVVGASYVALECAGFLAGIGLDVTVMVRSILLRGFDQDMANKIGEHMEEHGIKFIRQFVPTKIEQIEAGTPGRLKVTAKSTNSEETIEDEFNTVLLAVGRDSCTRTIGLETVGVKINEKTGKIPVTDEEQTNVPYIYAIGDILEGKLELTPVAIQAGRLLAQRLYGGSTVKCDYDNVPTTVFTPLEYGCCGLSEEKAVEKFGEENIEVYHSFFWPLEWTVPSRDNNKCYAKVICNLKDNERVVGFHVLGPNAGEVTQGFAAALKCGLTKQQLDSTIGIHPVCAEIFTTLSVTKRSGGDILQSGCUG
Sequence of Methanococcus maripaludis chaperonin (MmCpn) (Q6LX38 1-543): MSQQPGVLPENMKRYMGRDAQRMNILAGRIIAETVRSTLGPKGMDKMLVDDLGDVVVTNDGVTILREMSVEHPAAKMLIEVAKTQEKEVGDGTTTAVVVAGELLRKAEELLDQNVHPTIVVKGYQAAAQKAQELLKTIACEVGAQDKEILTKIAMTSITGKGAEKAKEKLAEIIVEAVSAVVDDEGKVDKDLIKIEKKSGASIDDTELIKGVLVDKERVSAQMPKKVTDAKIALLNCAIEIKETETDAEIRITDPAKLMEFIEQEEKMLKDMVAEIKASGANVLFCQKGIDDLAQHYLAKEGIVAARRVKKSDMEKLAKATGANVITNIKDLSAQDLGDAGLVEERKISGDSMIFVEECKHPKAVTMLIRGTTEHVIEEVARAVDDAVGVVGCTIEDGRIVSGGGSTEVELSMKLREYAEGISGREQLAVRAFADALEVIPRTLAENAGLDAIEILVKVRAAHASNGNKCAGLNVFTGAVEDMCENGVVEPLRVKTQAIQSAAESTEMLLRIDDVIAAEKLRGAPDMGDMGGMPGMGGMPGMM
Sequence of Transient receptor potential cation channel subfamily V member 1 (Homo sapiens) (Q8NER1 whole entry, looked up): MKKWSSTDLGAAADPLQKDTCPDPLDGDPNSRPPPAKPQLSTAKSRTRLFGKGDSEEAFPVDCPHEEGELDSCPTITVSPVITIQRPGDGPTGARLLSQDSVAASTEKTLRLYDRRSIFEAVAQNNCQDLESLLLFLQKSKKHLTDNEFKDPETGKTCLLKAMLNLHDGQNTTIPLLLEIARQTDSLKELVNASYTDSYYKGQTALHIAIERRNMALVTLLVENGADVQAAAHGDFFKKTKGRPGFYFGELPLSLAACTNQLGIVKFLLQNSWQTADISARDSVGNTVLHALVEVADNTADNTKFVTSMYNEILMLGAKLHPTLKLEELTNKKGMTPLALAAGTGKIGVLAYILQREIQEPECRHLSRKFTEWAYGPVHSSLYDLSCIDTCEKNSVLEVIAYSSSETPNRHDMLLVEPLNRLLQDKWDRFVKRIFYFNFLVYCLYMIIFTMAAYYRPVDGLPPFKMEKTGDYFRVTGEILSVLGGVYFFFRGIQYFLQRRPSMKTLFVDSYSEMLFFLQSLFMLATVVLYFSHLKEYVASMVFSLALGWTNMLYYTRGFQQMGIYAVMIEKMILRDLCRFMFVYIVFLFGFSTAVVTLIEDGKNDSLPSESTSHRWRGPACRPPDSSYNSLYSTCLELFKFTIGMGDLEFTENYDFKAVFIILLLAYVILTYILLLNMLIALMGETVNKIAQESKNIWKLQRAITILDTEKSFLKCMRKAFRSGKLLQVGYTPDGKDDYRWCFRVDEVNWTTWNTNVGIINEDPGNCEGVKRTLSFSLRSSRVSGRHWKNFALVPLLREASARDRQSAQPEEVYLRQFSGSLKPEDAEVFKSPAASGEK
Sequence of M-phase phosphoprotein 8 (Homo sapiens) (Q99549 whole entry, looked up): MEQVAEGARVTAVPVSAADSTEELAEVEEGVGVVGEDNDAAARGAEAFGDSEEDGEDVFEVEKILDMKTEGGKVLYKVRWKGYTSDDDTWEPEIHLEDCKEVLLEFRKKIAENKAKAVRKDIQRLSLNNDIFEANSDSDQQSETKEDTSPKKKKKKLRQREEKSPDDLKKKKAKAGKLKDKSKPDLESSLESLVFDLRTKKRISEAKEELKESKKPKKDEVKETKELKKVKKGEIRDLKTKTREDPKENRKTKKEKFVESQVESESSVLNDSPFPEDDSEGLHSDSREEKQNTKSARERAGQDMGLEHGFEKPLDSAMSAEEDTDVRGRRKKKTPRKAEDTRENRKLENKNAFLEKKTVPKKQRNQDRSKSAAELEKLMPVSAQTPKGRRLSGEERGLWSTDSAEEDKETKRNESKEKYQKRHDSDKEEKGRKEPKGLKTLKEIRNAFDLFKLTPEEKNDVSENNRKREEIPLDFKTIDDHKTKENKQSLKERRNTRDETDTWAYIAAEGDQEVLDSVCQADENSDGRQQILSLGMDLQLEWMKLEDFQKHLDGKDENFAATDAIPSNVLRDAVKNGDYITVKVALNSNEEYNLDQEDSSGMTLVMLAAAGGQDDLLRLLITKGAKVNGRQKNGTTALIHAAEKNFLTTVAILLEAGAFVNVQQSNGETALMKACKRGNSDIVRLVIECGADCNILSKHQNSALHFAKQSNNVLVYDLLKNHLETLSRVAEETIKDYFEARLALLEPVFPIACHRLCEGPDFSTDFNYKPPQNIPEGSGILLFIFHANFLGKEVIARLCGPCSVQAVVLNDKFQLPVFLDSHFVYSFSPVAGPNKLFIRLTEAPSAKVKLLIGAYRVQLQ
Sequence of ATP-dependent 6-phosphofructokinase (Trypanosoma brucei brucei) (O15648 whole entry, looked up): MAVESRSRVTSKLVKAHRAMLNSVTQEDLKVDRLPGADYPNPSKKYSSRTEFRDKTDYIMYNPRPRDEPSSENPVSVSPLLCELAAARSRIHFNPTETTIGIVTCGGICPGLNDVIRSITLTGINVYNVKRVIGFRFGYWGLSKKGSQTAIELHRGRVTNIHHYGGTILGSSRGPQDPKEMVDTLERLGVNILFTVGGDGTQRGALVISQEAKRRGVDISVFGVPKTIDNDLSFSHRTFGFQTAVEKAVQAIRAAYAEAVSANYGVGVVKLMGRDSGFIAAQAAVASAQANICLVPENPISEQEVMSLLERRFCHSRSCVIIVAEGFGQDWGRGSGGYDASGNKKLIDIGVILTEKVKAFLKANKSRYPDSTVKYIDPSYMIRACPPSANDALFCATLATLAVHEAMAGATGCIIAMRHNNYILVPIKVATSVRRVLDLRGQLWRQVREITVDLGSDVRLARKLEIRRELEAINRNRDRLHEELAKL
Sequence of Chromobox protein homolog 1 (Homo sapiens) (P83916 whole entry, looked up): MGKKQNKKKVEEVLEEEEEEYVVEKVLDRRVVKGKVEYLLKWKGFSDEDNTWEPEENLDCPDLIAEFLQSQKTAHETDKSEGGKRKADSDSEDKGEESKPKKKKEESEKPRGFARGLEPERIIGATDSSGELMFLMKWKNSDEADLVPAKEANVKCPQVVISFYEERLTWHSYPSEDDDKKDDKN

Structure (SMILES)	Potency [1]	Potency [2]	outcome [3]	Potency [4]	Potency [5]	Potency [6]	outcome [7]	outcome [8]	outcome [9]	Potency [10]	Potency [11]	Potency [12]	activation [13]	Potency [14]	Potency [15]	Potency [16]	Potency [17]	outcome [18]
COc1ccccc1N1CCN(CCN(C(=O)c2ccc(F)cc2)c2ccccn2)CC1	inactive	inactive	inactive	inactive	inactive	inactive	inactive	inactive	inactive	inactive	inactive	inactive	0.312% (inactive)					
CC(C)(CO)Cc1cc(C(C)(C)C)c(O)c(C(C)(C)C)c1		inactive		inactive	inactive	inactive	inactive	inactive	inactive	15.8 µM (active)		inactive	-13.9% (inactive)	inactive	inactive			
OC1(c2ccc(Cl)cc2)CCN(Cc2c[nH]c3ccccc23)CC1			inactive	inactive	inactive		inactive		inactive			inactive	7.75% (inactive)		inactive			
CC(C)NC[C@H](O)COc1cccc2ccccc12	inactive		inactive	inactive		inactive	inactive				inactive	inactive		inactive	inactive			
CC1=C(C(=O)O)N2C(=O)[C@@H](NC(=O)C(N)C3=CCC=CC3)[C@H]2SC1 (stereo not given in full)	inactive	inactive	inactive	inactive		inactive	inactive	inactive	inactive	inactive	inactive	inactive		inactive		inactive	inactive	
CN1CCc2cc(Cl)c(O)cc2[C@@H](c2ccccc2)C1	inactive		inactive	inactive	inactive	inactive	inactive			inactive	inactive	inactive			inactive		inactive	
CN(C)C(=O)/N=N/C(=O)N(C)C		inactive	inactive	inactive	inactive	31.6 µM (active) and inactive	inactive	inactive	inactive	inactive	inactive	inactive	0.75% (inactive)	inactive	inactive	inactive		
CC(=O)O[C@H]1CC2(C)[C@@H](C[C@@H](O)[C@H]3[C@@]4(C)CC[C@@H](O)[C@@H](C)[C@@H]4CC[C@@]32C)C1=C(CCC=C(C)C)C(=O)O (stereo not given in full)		inactive	inactive	inactive	inactive	inactive	inactive	inactive	inactive	inactive	inactive	inactive	1.06% (inactive)	inactive	inactive	inactive	inactive	
CC(N)(Cc1ccc(O)c(O)c1)C(=O)O (stereo not given)		inactive	inactive	2.99 µM (active)	2.38 µM (active)	79.4 µM (active) and 2.38 µM (active)	inactive	inactive		inactive		inactive	0% (inactive)	inactive	inactive	inactive	5.32 µM (active)	
N[C@H]1CONC1=O		inactive	inactive	inactive	inactive	inactive	inactive	inactive	inactive	inactive	inactive	inactive		inactive	inactive	inactive	inactive	
CC[C@H](NC(=O)c1c(C)c(-c2ccccc2)nc2ccccc12)c1ccccc1		3.7 µM (active)	inactive	inactive	inactive	inactive	inactive	inactive	inactive	inactive	inactive	inactive	-8.62% (inactive)	inactive	inactive		inactive	
COc1ccc(-c2cc3ncc(C)n3c(Nc3ncccc3C(N)=O)n2)cc1OC	inactive		inactive		inactive	inactive	inactive			inactive	inactive	inactive		inactive				
COC(=O)C1=C(C)NC(C)=C([N+](=O)[O-])C1c1ccccc1C(F)(F)F (stereo not given)			inactive	inactive	inactive	inactive	inactive	inactive	inactive		inactive	inactive	-3.94% (inactive)	inactive	inactive			
C=C1C(=O)O[C@@H]2[C@H]3O[C@]3(C)CCC=C(C)CC[C@@H]12	inactive		inactive	16.8 µM (active)	inactive	inactive	inactive	inactive	inactive		inactive	inactive	-0.125% (inactive)	inactive	25.9 µM (active)	inactive	inactive	
c1ccc(C2CN3CCSC3=N2)cc1 (stereo not given)		inactive	inactive	inactive	inactive	inactive	inactive	inactive	inactive	inactive	inactive	inactive	-0.188% (inactive)	inactive	inactive	inactive	inactive	inactive
O=C(O)CCC/C=C\C[C@@H]1[C@@H](/C=C/[C@H](O)C2Cc3ccccc3C2)[C@@H](F)C[C@@H]1O	inactive			inactive	inactive	inactive	inactive			inactive	inactive	inactive		inactive	inactive			
